Measured values reported in the supplement of paper PMC10849652.
Targets with a hit are over-represented here; the source holds about 8,800 in all. About 0.5% of all pairs of compound and target were hits. A number with no mark means an inactive call.

Sequence of UniProt P31947 (P31947 whole entry, looked up): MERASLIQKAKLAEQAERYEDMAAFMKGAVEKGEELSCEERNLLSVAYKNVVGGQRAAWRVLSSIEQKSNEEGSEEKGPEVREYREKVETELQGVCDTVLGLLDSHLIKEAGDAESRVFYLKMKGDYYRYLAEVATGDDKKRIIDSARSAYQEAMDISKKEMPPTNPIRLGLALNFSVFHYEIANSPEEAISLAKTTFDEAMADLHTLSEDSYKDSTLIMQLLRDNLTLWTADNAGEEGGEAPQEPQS
Sequence of UniProt Q86US8 (Q86US8 whole entry, looked up): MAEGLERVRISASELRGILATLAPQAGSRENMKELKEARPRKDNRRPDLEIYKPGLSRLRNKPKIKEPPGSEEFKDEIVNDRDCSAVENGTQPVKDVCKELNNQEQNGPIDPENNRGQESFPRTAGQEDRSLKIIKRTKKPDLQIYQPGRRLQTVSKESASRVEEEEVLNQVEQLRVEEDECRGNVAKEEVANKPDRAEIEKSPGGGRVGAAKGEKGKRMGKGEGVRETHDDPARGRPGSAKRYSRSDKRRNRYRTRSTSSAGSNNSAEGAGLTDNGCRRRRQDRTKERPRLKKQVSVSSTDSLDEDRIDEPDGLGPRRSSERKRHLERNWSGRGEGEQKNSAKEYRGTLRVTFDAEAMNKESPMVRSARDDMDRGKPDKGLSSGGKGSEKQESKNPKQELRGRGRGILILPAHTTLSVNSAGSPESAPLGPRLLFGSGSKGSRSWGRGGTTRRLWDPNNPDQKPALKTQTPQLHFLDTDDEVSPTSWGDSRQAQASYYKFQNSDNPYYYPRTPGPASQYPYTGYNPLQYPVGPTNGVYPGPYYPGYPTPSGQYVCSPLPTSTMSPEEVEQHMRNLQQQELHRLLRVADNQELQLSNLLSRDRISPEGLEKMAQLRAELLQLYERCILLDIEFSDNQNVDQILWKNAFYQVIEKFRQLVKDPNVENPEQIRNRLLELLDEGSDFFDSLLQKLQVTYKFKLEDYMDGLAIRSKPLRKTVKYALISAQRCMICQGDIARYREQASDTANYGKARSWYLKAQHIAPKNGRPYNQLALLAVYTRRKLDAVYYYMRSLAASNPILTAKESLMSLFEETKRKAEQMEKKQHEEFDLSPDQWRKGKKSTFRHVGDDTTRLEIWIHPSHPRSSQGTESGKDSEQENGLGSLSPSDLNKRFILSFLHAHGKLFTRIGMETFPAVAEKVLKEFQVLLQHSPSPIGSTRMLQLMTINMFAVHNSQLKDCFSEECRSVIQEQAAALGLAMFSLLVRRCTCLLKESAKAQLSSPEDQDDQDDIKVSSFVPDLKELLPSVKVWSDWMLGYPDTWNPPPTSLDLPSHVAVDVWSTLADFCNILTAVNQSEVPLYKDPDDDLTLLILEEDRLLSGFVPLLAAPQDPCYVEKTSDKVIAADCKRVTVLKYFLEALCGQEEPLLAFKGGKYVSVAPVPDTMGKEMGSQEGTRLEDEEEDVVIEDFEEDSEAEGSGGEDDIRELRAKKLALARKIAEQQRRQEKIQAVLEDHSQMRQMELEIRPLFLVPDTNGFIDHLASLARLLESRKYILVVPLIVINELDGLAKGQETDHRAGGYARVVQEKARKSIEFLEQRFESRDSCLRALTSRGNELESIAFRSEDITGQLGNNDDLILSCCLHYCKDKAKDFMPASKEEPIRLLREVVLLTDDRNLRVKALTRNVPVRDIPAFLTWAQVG
Sequence of UniProt Q96SB8 (Q96SB8 whole entry, looked up): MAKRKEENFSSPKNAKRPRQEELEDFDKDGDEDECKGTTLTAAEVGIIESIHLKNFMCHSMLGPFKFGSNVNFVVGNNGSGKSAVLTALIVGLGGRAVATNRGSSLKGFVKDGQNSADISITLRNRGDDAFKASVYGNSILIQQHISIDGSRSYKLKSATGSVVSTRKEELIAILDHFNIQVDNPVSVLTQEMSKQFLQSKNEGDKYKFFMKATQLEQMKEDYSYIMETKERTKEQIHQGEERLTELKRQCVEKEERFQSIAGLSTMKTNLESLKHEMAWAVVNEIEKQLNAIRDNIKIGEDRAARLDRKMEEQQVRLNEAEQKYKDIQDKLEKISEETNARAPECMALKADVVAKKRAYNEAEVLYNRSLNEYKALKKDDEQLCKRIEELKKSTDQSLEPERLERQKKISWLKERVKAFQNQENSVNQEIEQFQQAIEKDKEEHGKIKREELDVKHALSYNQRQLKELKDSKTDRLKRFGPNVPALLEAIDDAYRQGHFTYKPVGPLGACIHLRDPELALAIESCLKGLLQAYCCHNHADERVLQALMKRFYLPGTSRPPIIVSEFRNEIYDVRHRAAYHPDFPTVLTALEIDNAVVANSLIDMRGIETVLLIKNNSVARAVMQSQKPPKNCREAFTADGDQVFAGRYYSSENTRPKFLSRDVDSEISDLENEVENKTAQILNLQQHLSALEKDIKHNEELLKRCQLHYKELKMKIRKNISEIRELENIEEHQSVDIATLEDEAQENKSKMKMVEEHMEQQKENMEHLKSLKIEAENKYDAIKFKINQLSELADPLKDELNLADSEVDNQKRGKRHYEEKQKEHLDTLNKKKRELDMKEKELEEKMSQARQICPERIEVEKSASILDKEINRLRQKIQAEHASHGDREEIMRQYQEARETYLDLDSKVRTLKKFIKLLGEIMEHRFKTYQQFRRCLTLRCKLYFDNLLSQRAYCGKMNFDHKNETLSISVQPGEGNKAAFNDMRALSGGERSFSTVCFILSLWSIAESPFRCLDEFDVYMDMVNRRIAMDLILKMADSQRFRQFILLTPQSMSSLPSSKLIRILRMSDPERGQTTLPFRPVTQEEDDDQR
Sequence of UniProt Q9H2V7 (Q9H2V7 whole entry, looked up): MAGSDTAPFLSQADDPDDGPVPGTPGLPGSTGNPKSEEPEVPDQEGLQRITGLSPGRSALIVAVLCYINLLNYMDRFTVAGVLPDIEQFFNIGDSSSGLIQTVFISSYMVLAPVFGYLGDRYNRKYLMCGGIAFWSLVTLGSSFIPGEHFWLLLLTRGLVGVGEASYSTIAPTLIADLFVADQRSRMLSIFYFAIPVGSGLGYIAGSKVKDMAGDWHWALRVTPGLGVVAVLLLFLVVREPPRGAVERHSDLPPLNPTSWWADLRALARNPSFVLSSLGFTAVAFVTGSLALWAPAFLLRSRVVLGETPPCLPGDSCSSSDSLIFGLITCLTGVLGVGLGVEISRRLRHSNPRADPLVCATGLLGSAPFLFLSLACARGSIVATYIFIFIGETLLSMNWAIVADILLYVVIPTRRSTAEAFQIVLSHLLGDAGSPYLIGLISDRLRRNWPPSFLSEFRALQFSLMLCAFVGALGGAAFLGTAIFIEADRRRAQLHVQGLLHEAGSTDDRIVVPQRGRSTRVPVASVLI
Sequence of UniProt P49281 (P49281 whole entry, looked up): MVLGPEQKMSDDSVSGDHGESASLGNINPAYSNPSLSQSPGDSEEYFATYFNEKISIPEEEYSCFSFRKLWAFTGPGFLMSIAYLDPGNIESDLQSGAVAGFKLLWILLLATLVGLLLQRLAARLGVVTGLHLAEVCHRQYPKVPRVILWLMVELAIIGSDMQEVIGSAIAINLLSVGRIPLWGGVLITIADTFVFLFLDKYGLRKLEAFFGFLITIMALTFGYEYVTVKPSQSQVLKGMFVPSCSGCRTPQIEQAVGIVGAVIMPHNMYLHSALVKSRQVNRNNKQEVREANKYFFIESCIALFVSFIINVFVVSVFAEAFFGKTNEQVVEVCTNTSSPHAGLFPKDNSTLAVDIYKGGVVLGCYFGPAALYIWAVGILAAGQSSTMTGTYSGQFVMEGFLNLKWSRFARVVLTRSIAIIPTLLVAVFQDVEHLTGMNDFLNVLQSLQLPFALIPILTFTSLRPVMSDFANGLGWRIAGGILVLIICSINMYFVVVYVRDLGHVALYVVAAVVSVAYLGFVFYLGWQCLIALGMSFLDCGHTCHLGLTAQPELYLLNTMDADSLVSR
Sequence of UniProt Q15208 (Q15208 whole entry, looked up): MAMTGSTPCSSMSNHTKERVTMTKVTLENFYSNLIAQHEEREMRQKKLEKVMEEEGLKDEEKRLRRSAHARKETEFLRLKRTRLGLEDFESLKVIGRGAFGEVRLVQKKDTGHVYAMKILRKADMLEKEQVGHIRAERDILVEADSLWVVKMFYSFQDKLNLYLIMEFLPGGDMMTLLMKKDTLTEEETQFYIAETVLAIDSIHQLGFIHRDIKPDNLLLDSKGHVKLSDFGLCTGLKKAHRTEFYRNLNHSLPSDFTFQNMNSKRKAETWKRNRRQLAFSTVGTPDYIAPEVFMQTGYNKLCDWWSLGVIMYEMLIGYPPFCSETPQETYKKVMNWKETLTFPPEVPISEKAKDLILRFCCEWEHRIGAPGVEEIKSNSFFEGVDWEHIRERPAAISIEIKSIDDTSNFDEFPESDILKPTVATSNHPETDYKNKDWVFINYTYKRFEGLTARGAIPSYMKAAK
Sequence of UniProt Q86XZ4 (Q86XZ4 whole entry, looked up): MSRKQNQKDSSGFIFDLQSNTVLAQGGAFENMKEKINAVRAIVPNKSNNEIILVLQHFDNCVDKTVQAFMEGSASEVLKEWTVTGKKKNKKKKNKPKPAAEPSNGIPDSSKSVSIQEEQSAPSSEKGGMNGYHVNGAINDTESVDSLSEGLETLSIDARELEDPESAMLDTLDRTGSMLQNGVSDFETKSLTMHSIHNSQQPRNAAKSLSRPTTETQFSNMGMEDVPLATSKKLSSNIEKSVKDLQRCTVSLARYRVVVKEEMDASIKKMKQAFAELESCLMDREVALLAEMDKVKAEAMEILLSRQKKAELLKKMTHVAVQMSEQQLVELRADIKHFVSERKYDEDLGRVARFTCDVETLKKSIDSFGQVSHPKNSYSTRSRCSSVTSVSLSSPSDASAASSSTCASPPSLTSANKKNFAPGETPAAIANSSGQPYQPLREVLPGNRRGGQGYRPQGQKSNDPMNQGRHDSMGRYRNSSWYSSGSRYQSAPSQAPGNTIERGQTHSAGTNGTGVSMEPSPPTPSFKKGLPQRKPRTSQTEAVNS
Sequence of UniProt Q9UJC5 (Q9UJC5 whole entry, looked up): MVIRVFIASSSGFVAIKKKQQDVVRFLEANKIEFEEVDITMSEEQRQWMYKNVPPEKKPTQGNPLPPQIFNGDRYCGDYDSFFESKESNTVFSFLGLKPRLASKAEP

What follows are targets tested with NCC(=O)Nc1ccc(-n2nc(C(F)(F)F)cc2-c2ccc3c(ccc4ccccc43)c2)cc1 (assay: log2 fold change, soluble protein after heating vs DMSO (PISA); higher = thermal stabilisation; K562 lysate, 10 uM; active = over 0.2 and 3.5 SD of the protein, either way, in both replicates (recomputed)).
How it was run: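 Quantification was by TMTpro 16plex LC-MS/MS with equalised channel sums, applied to the supernatant after 21,000xg for 90 min. Samples were crude K562 extract at 1 mg/mL protein in PBS pH 7.4 with 1 mM MgCl2, treated with 10 μM compound for 30 min, heated for 3 min across 48°C-58°C, pooled and brought to 0.5% NP-40 at 4°C. Values are log-two fold changes in thermal stability relative to solvent controls, from duplicates.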
Work on SPNS1 (UniProt Q9H2V7) yielded a log2 fold change of 0.086.
SRM (UniProt P19623) gave a log2 fold change of 0.009.
With STOML2 (UniProt Q9UJZ1) the log2 fold change was 0.03.
For SFN (UniProt P31947), the log2 fold change was -0.001.
In the case of SMC1B isoform 3 (UniProt Q8NDV3), the log2 fold change was -0.063.
For STK24 (UniProt B4DR80), the log2 fold change was 0.023.
Target STAU1 (UniProt O95793) has a log2 fold change of 0.045.
Work on SPATS2 (UniProt Q86XZ4) yielded a log2 fold change of -0.047.
With SMC4 (UniProt Q9NTJ3) the log2 fold change was 0.013.
STK38 (UniProt Q15208) showed a log2 fold change of 0.021.
SMG6 (UniProt Q86US8) was tested, and the log2 fold change was 0.119.
Work on SMARCA4 (UniProt P51532) yielded a log2 fold change of 0.015.
In the case of SSBP3 (UniProt Q9BWW4), the log2 fold change was -0.085.
In the case of STAT2 (UniProt P52630), the log2 fold change was -0.018.
For STUB1 (UniProt Q9UNE7), the log2 fold change was -0.012.
In the case of SHKBP1 (UniProt Q8TBC3), the log2 fold change was -0.031.
For SSB (UniProt P05455), the log2 fold change was 0.027.
Work on SMG7 (UniProt Q92540) yielded a log2 fold change of 0.158.
Target SMG1 (UniProt Q96Q15) has a log2 fold change of 0.005.
Target SRRT (UniProt Q9BXP5) has a log2 fold change of -0.036.
In the case of SHC1 isoform 6 (UniProt P29353), the log2 fold change was 0.029.
Work on SH3BGRL2 (UniProt Q9UJC5) yielded a log2 fold change of -0.003.
SP1 (UniProt P08047) was tested, and the log2 fold change was 0.001.
Work on SHCBP1 (UniProt Q8NEM2) yielded a log2 fold change of 0.02.
SH3BP5L (UniProt Q7L8J4) gave a log2 fold change of -0.003.
For SYNRG (UniProt Q9UMZ2), the log2 fold change was 0.02.
STK26 (UniProt Q9P289) was tested, and the log2 fold change was -0.027.
SMC2 (UniProt O95347) was tested, and the log2 fold change was 0.014.
Work on SLC11A2 isoform 3 (UniProt P49281) yielded a log2 fold change of -0.011.
With SYF2 (UniProt O95926) the log2 fold change was -0.047.
Work on SMC6 (UniProt Q96SB8) yielded a log2 fold change of -0.006.
SLC29A2 (UniProt Q14542) gave a log2 fold change of -0.045.
SNAP23 (UniProt O00161) was tested, and the log2 fold change was -0.017.
